Out of some 65,000 compounds screened, about 2,100 (3.2%) showed an effect of 50% or more. The median lay at about -52%. What follows is part of a selection rich in strong results, with near analogues and random picks from the rest.
System: Plasmodium falciparum
Test: Screen against P. falciparum Asexual Blood Stage (ABS), at 5uM
Assay type: functional, Dd2
Settings: tested at 5 uM

SMILES | INHIBITION
Cn1cnc2c1CCN(Cc1csc(-c3ccco3)n1)C2 | 51.3%
CC(C)N(C)Cc1cnc2n1CCN(Cc1cccc(C#N)c1)C2 | 10.6%
CSc1cccc(NC(=O)N2CCC3(CCC(=O)N(C4CC4)C3)CC2)c1 | -19.6%
Cc1ccc(CN(Cc2ccccn2)C2CC(C)(C)NC(C)(C)C2)s1 | 69.8%
CC(C)C(=O)N1CCC2(CN(CC3CCCC3)C2)C1 | -67.5%
Cn1ccc(C(=O)NC2CCC23CCN(Cc2nccs2)CC3)c1 (stereo unspecified) | -44.3%
CC(=O)Nc1cccc(OCCNC(=O)N(C)Cc2ccccc2)c1 | -47.8%
CCn1cc(CN2CCC(c3[nH]ncc3S(C)(=O)=O)C2)cn1 (stereo unspecified) | -44%
O=C1N[C@@H]2CCN(C(=O)C3CCC3)[C@@H]2C(=O)N1c1ccc(F)cc1 | 32%
N#Cc1c(Cl)nsc1NCCCN1C(=O)COc2ccccc21 | 58.1%
O=C(c1cscn1)N1CCc2c(COCC3CC3)cncc2C1 | -54.8%
CCOCC1CN(C(=O)c2cnccn2)Cc2cnn(CC3CC3)c21 (stereo unspecified) | -127%
N#Cc1cccc(CNc2ccc(F)cc2OCCO)c1 | -11%
O=C(CCNC(=O)c1cccc(OC(F)F)c1)Nc1cccnc1 | -128%
N#Cc1ccc(N2CCCC3(CCC(=O)N3CC3CC3)CC2)nc1 (stereo unspecified) | -26.4%
O=C(NC1CCCC1)c1cc2c(s1)CCN2C(=O)c1ccccc1 | -63.7%
Cc1nnc2n1CCN(Cc1ncc(-c3ccccc3)o1)C2 | -95.9%
COCCN(Cc1cnn(C)c1)c1nc2c(s1)c(C)nn2C | -50.7%
CN1CCCCC1c1ncc2c(n1)CCN(Cc1ccccc1Cl)C2 (stereo unspecified) | 41.5%
Cc1ccc2c(c1)CN(C(=O)c1cnc(C)cn1)C(CN(C)C)CO2 (stereo unspecified) | -86.1%
CN(CC(O)CO)c1nc(-c2cccnc2)nc2c1CCNC2 (stereo unspecified) | -79.7%
CNC(=O)c1ccc(CN2CCN(C3=NCC(C)(C)S3)CC2)cc1 | -92%
c1ccc(OC2CCCC2)c(CNC2CCc3ncnn3C2)c1 (stereo unspecified) | 20.5%
CC(=O)NCC(=O)N1CCC(C2CCN(Cc3ccc(Cl)cc3)C2)CC1 (stereo unspecified) | 5.47%

SMILES | INHIBITION
Cc1ccc(S(=O)(=O)N2C[C@H]3C[C@H](NC(=O)c4ccccn4)[C@H]3C2)cc1 | -55.2%
Cc1cccc(-c2c[nH]c(C3CCCN3)n2)c1 (stereo unspecified) | -5.91%
CC1CN(C)CCN1C(=O)c1ccn(-c2cccc(F)c2)n1 (stereo unspecified) | -38.4%
CN(Cc1ccccc1)CC1CC2(CO1)CN(Cc1cnn(C)c1)C2 (stereo unspecified) | 52.1%
COCCN1C(=O)[C@]2(CC[C@@H]3CN(Cc4ccccc4F)C[C@@H]32)N=C1C | -37.9%
COc1c(CNC2CCCc3ccccc32)c(C)nn1C (stereo unspecified) | 3.18%
CC(c1ccc(F)cc1F)N1CCN(CCC(=O)O)CC1 (stereo unspecified) | -11.3%
Cn1nc(CN2CCCC2)c2c1CN(c1cnccn1)CC2 | -56%
CN(C)CCN1CCCC12CCN(C(=O)c1ccco1)CC2 | 33.9%
CCS(=O)(=O)NC(CCSC)C(=O)Nc1cc(F)ccc1C (stereo unspecified) | -26.6%
CC(Cn1cncc1-c1cnn(Cc2ccccc2)c1)N1CCCCC1 (stereo unspecified) | 65.7%
c1cnc(N2CCCC3(CCN(CC4CCOC4)CC3)C2)nc1 (stereo unspecified) | 56.4%
Cc1cc(C)n(CC2CCCCN2CC(=O)Nc2c(C)n[nH]c2C)n1 (stereo unspecified) | -116%
O=C(O)C1(Cc2ccc(-c3cccs3)cc2)CCNC1 (stereo unspecified) | -44.3%
Cc1nn(C)c(C)c1NC(=O)c1cccc(CN2CC[C@H](O)C2)c1 | -133%
Cc1cccc(COc2ccc(C(C)N)cc2)c1 (stereo unspecified) | 8.28%
CC(=O)N1CCN(C(=O)Nc2ccccc2)CC2(CC(=O)N(C)C2)C1 (stereo unspecified) | 13.6%
OC(CN1CCN(CCOCC(F)(F)F)CC1)c1ccccc1 (stereo unspecified) | -64.4%
CC(NCc1cccc(Cl)c1)c1ccc(OCC(=O)NC2CC2)cc1 (stereo unspecified) | 51.7%
CN1CCc2nc(C3CCCN(C(=O)CC(C)(C)C)C3)ncc2C1 (stereo unspecified) | -102%
CN(C)Cc1cnc(C2CCN(C(=O)c3ccc(F)cc3)C2)[nH]1 (stereo unspecified) | -144%
CCN(Cc1cc(Cl)ccc1OC)Cc1ncnn1CC | -33.4%
COCCN1CC[C@@H](OC)[C@@H]1Cc1ccccc1 | 1.53%
c1ncn(Cc2ccc(CNCc3ccc4c(c3)OCCO4)cc2)n1 | 0.0598%

SMILES | INHIBITION
COc1ccc(-c2cc(CNc3ncnc4c3CCNCC4)no2)cc1 | 16%
CCNc1nc2c(s1)C(=O)CN(C(=O)NCc1ccccc1)C2 | -146%
CC(C)[C@H](N)CC(=O)Nc1nc(-c2cnc(N3CCOCC3)nc2)cs1 | -62.3%
OC(CNC1CCOCC1)c1cccc(OCc2ccccc2)c1 (stereo unspecified) | 53.2%
CN1CCCN(c2ccc(F)cc2CNC(=O)c2ccsc2)CC1 | 59.9%
Cc1nn(C)c(N2CCOCC2)c1CNCc1ccc(Cl)s1 | 53%
CC(C)N1CCc2[nH]nc(C(=O)N3CCN(C)CC3)c2C1 | 49.2%
CSc1ccc(C(CNC(C)=O)N2CCc3sccc3C2)cc1 (stereo unspecified) | -77.1%
COc1cc(F)c(S(=O)(=O)N2CCN(C)Cc3ccccc32)cc1OC | 13.8%
CCOc1ccc(N2CCCN=C2NC(=O)c2ccc(Cl)cc2)cc1 | -71.7%
Cc1nc(Nc2cnccn2)cc(C2CN(C(C)C)C2)n1 | -131%
COCCO[C@H]1CCN(Cc2cccnc2)[C@H]1Cc1cccnc1 | 3.22%
CC(=O)N1C[C@H](NS(=O)(=O)Cc2cccc(Cl)c2)[C@@H](C(C)C)C1 | -62.4%
O=S(=O)(c1ccccc1)N1CCC2(CCCN2Cc2cccnc2)C1 (stereo unspecified) | -12%
CCSC1=Nc2c(cnn2-c2ccc(Cl)cc2)C2=NCCCN12 | 67.3%
Cc1cc(C(C)C(=O)N2CCCN(Cc3cscn3)CC2)c(C)o1 (stereo unspecified) | -136%
CN1CCN(c2ncc(-c3cnccn3)c([C@H]3CCCO3)n2)CC1 | -10.1%
CNC(=O)c1cn2cc(-c3ccccc3Cl)n(CC3CC3)c(=O)c2n1 | 54.7%
Cc1nccc(C(=O)NC(CN2CCCC2=O)c2ccccc2)n1 (stereo unspecified) | -66.1%
Cc1cccc(CN2CCC3(CCN(c4ncccn4)C3)C2=O)c1 (stereo unspecified) | -63.6%
c1ccc(-c2noc(CCNC3CCOC4(CCOCC4)C3)n2)nc1 (stereo unspecified) | -80.1%
CC(C)NC(=O)[C@H]1C[C@H]2OCC[C@H]2N(Cc2ccc3ccccc3n2)C1 | 3.39%
CC(=O)Nc1ncc(S(=O)(=O)Nc2ccc3c(c2)OCCO3)s1 | -316%

Source: ChEMBL document CHEMBL4513216, “Probing the Open Global Health Chemical Diversity Library for Multistage-Active Starting Points for Next-Generation Antimalarials” (ACS Infect Dis, 2020)
